Rows were chosen to be rich in hits. Some 0.73% of all compounds tested hit in one or more screens of this group.
DUSP3 inh = DUSP3 (human) phosphatase inhibition. P51452. hit rate 0.52% among 290,000. recombinant VHR phosphatase, pNPP absorbance. inhibition, % at 13.3 µM. AID 1654; in the data active = inhibition above about 50%
Target sequence (P51452 whole entry, looked up): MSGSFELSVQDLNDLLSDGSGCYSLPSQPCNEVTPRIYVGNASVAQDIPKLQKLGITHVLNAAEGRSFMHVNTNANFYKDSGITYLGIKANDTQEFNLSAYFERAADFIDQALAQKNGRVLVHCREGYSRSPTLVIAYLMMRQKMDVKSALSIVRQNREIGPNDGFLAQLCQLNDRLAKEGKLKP
TcdB inh = inhibitors of Clostridioides difficile toxin B glycohydrolase; P18177; TcdB glycohydrolase enzymatic assay, plate reader; inhibition, % at 9.99 µM; hit rate 0.24% among 350,000; in the data active = inhibition above about 10%
BH1578 lux ind = quorum light induction in luxS cqsA deficient V. cholerae; activation, % at 18.7 µM; hit rate 0.16% among 350,000; AID 588436; V. cholerae BH1578 lux reporter, luminescence, 6 h; in the data active = activation mostly above about 9.7%, no sharp cut-off; inconclusive = no clear call, values can overlap the other calls; inactive = mostly below about 3.7%
Yp Topo-I inh = blocks Yersinia pestis topoisomerase I activity; Y. pestis Topo-I cleavage product accumulation, plate reader; hit rate 0.064% among 360,000; AID 504884; activity, % at 10 µM; in the data active = activity above about 50%, passing the limit was not always enough; inconclusive = no clear call, values can overlap the other calls
BioA inh-1 = inhibitors of Mycobacterium tuberculosis BioA enzyme | purified M. tuberculosis BioA enzyme, plate reader | inhibition, % at 9.99 µM | hit rate 0.096% among 360,000 | AID 602481; in the data active = inhibition above about 40%; inconclusive = no clear call, values can overlap the other calls
BioA inh-2 = Mtb BioA enzyme inhibition | shares compounds with BioA inh-1 | AID 651679 | 310 tested, under 10 active | max activity, % | purified BioA enzyme, plate reader, dose response;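 note: top concentration of the dilution series was 10 µM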
Target sequence (P9WQ81 whole entry, looked up): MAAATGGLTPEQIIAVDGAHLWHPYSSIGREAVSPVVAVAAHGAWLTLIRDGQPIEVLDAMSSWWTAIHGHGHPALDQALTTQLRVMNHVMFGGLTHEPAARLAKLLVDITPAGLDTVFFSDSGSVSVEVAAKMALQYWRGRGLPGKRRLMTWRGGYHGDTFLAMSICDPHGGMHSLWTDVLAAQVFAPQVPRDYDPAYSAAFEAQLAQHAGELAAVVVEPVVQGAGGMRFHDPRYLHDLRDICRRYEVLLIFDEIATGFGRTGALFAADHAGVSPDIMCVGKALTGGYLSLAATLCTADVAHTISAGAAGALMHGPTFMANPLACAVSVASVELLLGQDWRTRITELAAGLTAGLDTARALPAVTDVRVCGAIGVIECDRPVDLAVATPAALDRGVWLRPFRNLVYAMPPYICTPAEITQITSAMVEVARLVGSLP
HepG2 tox 2 = HepG2 viability loss; shares compounds with BioA inh-1; HepG2 cytotoxicity, plate reader; max activity, %; 310 tested, under 10 active
NIH3T3 tox 5 = cytotoxicity in NIH3T3 cells | 310 tested, under 10 active | shares compounds with BioA inh-1 | plate reader | activity change, negative = cytotoxicity, % at 26 µM
Numbers without * were called inactive; i = inactive; ? = inconclusive; / = no result shown; [ ] = dose if it differs, or a comment. Unless noted, the rule behind the calls is not given here.

SMILES | DUSP3 inh | TcdB inh | BH1578 lux ind | Yp Topo-I inh | BioA inh-1 | BioA inh-2 | HepG2 tox 2 | NIH3T3 tox 5
O=C(N1CCN(c2ccccc2)CC1)C(F)(F)C(F)(F)F | -5 | / | i | -1 | / | / | / | /
CCN1[C@H](C(=O)NCc2ccccc2)[C@@H](CO)[C@@H]2Cn3c(ccc(-c4cccnc4)c3=O)[C@@H]21 | / | 1 | / | / | 41* | 32 | i | 6
Cc1ccc(NC(=O)CSc2nc(=O)n(CCCN3CCOCC3)c3c2CCCC3)cc1F | / | 1 | -1 | 24 | 47* | 2 | 9 | 7
O=C(c1ccc(N2CCOCC2)nc1)N1CCOCC1 | -8 | 1 | 2 | 13 | -1 | / | / | /
Cc1occc1C(=O)N1CCN(c2ccc(Cl)cc2)CC1 | -10 | 1 | 0 | 10 | 1 | / | / | /
Cc1ccc(NC(=O)c2ncn(CCCNCc3ccccc3)n2)cc1C | / | 1 | i | 1 | 1 | / | / | /
Cc1cc(C(=O)CSc2nncs2)c(C)n1-c1ccc2c(c1)OCO2 | 9 | / | i | 35 | 49* | -10 | 10 | -6
CCC(Sc1nc2ccsc2c(=O)n1Cc1ccc(C(=O)O)cc1)C(=O)Nc1cccc(OC)c1 (stereo not drawn) | / | -1 | 0 | -3 | 75* | -6 | -11 | -1
c1ccc(CSc2nnc(-c3cccnc3)o2)cc1 | 4 | / | 0 | 3 | / | / | / | /
CCn1c(C)nc2cc(C(=O)N/N=C/c3ccc(OC)cc3)ccc21 | 9 | 0 | 0 | -3 | / | / | / | /
CCNC(=O)[C@@H]1[C@@H](CO)[C@@H]2Cn3c(ccc(-c4cccnc4)c3=O)[C@@H]2N1Cc1ccc2c(c1)OCO2 | / | 1 | / | / | 64* | 3 | i | 6[23.5 µM]
COc1ccc(C(=O)Nc2cccc(NC(=O)c3cccs3)c2)cc1 | 9 | 1 | i | -6 | 59* | -8 | 15 | -2
COCC(=O)Nc1ccc2c(c1)C(=O)N(C)[C@H]1CC[C@@H](CC(=O)NCc3ccccc3)O[C@@H]1CO2 | / | 1 | / | / | 0 | / | / | /
O=C(C1CCC1)N1CC[C@@H]2[C@H](CO)Nc3ccc(Br)cc3[C@@H]21 | / | 0 | / | / | / | / | / | /
Cc1c(NC(=O)c2cc3ccccc3o2)cccc1-n1cnnn1 | / | 1 | -1 | 6 | 46* | -5 | -20 | 3
CCc1ccc(N=C2NC(=O)/C(=C/c3cc(Br)c(OCC(=O)O)c(OC)c3)S2)cc1 | / | 0 | -1 | -5 | 1 | / | / | /
Cc1cc(/C=C(/C#N)C(=O)Nc2ccccc2)c(C)n1-c1cccnc1 | 17 | 0 | / | 1 | 55* | -7 | 6 | -1
Cc1ccc(S(=O)(=O)N(C)C)cc1NC(=O)CSc1nncs1 | / | 1 | i | 18 | 51* | -6 | -8 | -1
CCn1nc(/C=C/c2ccccc2)nc2c(=O)n(C)c(=O)nc1-2 | / | -1 | 1 | 1 | / | / | / | /
O=C(CSc1nc2cc(C(=O)O)ccc2c(=O)n1-c1ccc(F)cc1)Nc1ccc(F)c(F)c1F | -6 | 0 | -8 | -4 | 81* | -9 | -8 | -12
O=C(O)CCS(=O)(=O)c1nc(-c2cccs2)cc(C(F)(F)F)n1 | 18 | -2 | i | 7 | 57* | -7 | -9 | -2
C[C@@H]1CN([C@@H](C)CO)C(=O)Cc2cc(NS(=O)(=O)c3ccccc3)ccc2O[C@H]1CN(C)C | / | -1 | / | / | 10 | / | / | /
COc1cc(-c2n[nH]c(=S)n2-c2cccc(C(F)(F)F)c2)cc(OC)c1OC | -2 | / | 0 | -2 | 43* | -6 | -9 | -6
O=C(Nc1ccc(N2CCN(c3ccc(O)cc3)CC2)cc1)Oc1ccccc1 | 8 | -1 | i | -14 | -3 | / | / | /
COC(=O)[C@@H]1[C@@H](CO)[C@@H]2Cn3c(ccc(-c4ccccc4)c3=O)[C@@H]2N1Cc1cccc(F)c1 | / | 0 | / | / | 42* | 5 | i | -7
SMILES | DUSP3 inh | TcdB inh | BH1578 lux ind | Yp Topo-I inh | BioA inh-1 | BioA inh-2 | HepG2 tox 2 | NIH3T3 tox 5
COc1ccccc1C#Cc1cnc2c(c1)C(=O)N([C@@H](C)CO)C[C@@H](C)[C@@H](CN(C)C(=O)c1ccc3c(c1)OCO3)O2 | / | -1 | / | / | -1 | / | / | /
CN(C)CCNC(=O)c1ccc(CS(=O)(=O)c2c(Cl)cccc2Cl)o1 | 21 | 2 | i | -12 | -1 | / | / | /
Cc1cc2c(c(=O)n1Cc1cccnc1)C(c1cccs1)C(C#N)=C(N)O2 (stereo not drawn) | -4 | / | 6 | -11 | 64* | -8 | 22 | 8
CC(Oc1ccc2ccc(=O)oc2c1)C(=O)N1CCOCC1 (stereo not drawn) | / | -9 | 1 | -4 | 66* | -10 | 10 | -9
O=C(Nc1ccc(F)cc1)NC1CCN(Cc2nnnn2Cc2ccco2)CC1 | -1 | / | i | -1 | 74* | 6 | ? | 0
C=CCn1c(COc2ccccc2F)nnc1SCCN1C(=O)c2ccccc2C1=O | 9 | / | i | 20 | 44* | -7 | 12 | 0
COc1ccc(Cc2c(-c3ccc(OC)c(OC)c3)nc3c(C)cc(Br)cn23)c(C)c1 | / | 0 | / | / | 69* | -8 | -7 | -2
Clc1ccc(CSc2nnc(-c3cccnc3)o2)cc1 | 10 | / | i | 2 | 65* | -9 | -12 | -3
O=C(N[C@@H]1CC[C@@H](CCn2cc(-c3ccccn3)nn2)O[C@@H]1CO)c1cccnc1 | / | 0 | / | / | -1 | / | / | /
COc1ccc(Nc2c(-c3ccc(OC)cc3)nc3cnccn23)cc1 | 20 | 1 | i | 13 | 46* | -7 | -6 | 1
Cc1cc(C(=O)NN)c2cc(Br)ccc2n1 | 0 | -1 | -7 | 0 | 10 | / | / | /
CC(C(=O)NCc1ccccc1)N1C(=O)c2ccccc2C1=O (stereo not drawn) | 22 | -1 | i | 2 | 0 | / | / | /
CC(=O)Nc1ccc(NC2=CC(=O)CC(C)(C)C2)cc1 | 10 | / | 2 | 4 | -1 | / | / | /
CCc1nn(CC(=O)N2CCN(Cc3ccc4c(c3)OCO4)CC2)c(=O)c2cc3occc3n12 | 9 | / | i | 7 | 57* | 22 | 10 | -8
COc1cc(/C=C/C(=O)Nc2cccnc2)cc(OC)c1OC | 16 | 2 | 0 | 3 | 50* | -4 | -7 | -3
COc1ccc2c(c1)c(C(=O)CN1CCC3(CC1)OCCO3)c(C)n2Cc1ccccc1 | 18 | / | i | 17 | 59* | -6 | -8 | -10
Cc1cccc(C2c3[nH]c4ccccc4c3CCN2C(=O)CN2CCOC2=O)n1 (stereo not drawn) | 30 | 1 | i | 12 | 52* | -3 | -11 | 3
